Shiga toxin inh – Shiga toxin inhibition | Vero cells, Shiga toxin protein synthesis inhibition reporter | inhibition, % at 38.7 µM | 9.2% of 290,000 active; in the data active means inhibition mostly above about 28%, no sharp cut-off; inactive means mostly below about 43%
Sm TGR inh – S. mansoni TGR enzyme inhibition. 3% of 360,000 active. AID 485364. Q962Y6. Potency, µM (series often up to 114 µM), most hits filed as inhibitors. purified TGR, DTNB reduction, TNB absorbance 405 nm; further: nearly all actives have a fitted effect of over 60% in size
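TGR 20 nM + NADPH 100 uM (dispensed conc.), cpd preinc 15 min RT; start with NADPH (500 uM addition) then DTNB (15 mM addition). Kinetic TNB absorbance, 405 nm filter. Four-parameter Hill fit across titration.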
CHX counter – affects cycloheximide protein synthesis inhibition readout, counter-screen. 12% of 300,000 active. AID 2314. max response, %. cell reporter, cycloheximide protein synthesis inhibition counterscreen; in the data active means max response mostly above about 13%, no sharp cut-off; inactive means mostly below about 14%; further: read at 38.3 µM for the half of the compounds with a filed dose
LmPK inh – inhibitors of Leishmania mexicana pyruvate kinase. Potency, µM (titrated, usually from 57.5 µM), actives largely listed as inhibitors. Q27686. 0.37% of 290,000 active. purified LmPK, Kinase-Glo ATP luminescence, 1 h
Target sequence (Q27686 whole entry, looked up): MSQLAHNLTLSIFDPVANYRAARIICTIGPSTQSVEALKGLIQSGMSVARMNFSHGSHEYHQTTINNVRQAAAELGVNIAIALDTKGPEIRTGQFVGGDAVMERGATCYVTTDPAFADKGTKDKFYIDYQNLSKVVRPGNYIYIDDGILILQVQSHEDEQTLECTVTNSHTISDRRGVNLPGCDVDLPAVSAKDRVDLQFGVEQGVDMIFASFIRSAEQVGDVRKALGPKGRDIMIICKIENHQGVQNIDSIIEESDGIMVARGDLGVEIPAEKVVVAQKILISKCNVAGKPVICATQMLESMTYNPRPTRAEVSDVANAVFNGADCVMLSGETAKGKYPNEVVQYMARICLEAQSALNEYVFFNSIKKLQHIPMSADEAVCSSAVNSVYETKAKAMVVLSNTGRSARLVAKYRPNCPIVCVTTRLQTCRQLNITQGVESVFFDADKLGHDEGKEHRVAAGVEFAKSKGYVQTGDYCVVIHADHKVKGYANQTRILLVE
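Purified LmPK (0.1 nM) converted ADP (0.1 mM) to ATP with PEP (0.5 mM) in imidazole buffer pH 7.2 with KCl and MgCl2, 1 h at room temperature. ATP was read by Kinase-Glo luminescence; data normalized to uninhibited and no-enzyme controls.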
Giardia FBPA inh – inhibitors of Giardia lamblia fructose-1,6-bisphosphate aldolase; AID 2451; 0.71% of 290,000 active; purified Giardia FBPA; Potency, µM (titrated, usually from 59.6 µM), actives largely listed as inhibitors; A8B2U2; further: nearly all actives have a fitted effect of over 55% in size
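40 nM FBPA preincubated 10 min at RT with compound (up to 57.5 uM final), then substrate plus GAPDH/TPI/NAD/arsenate coupling and diaphorase/resazurin added. Fluorescence read after 20 min at RT, 525/598 nm.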
Tb PYK inh – T. brucei pyruvate kinase inhibition. Q57TT1. TbPYK enzyme, Kinase-Glo Plus ATP luminescence, 45 min. Potency, µM (titrated, usually from 76.8 µM), hits mostly inhibitors. 0.12% of 410,000 active; further: nearly all actives have a fitted effect of over 50% in size
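Readout: single end-point luminescence (Kinase-Glo Plus, 10 min). Reaction conditions were TbPYK/substrate plus 130 uM ADP, 45 min at RT, pH 7.2 TEA buffer. No-enzyme wells served as controls, and data were normalized before concentration-response fitting.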
Each line names hits and unclear results; the compound was inactive in the other large screens. This excerpt belongs to a sample that is enriched for hits. Unless noted, the call rests on the fitted dose curve; in most records, active means well fitted curve in the direction sought with a large enough effect; inconclusive means small, poorly fitted or top-dose-only effect, or another doubt; inactive means no such curve, though single readings can be large; an effect the other way counts as inactive or inconclusive.

Cc1ccc(S(=O)(=O)NC(C(=O)Oc2ccc3ccc(=O)oc3c2)c2ccccc2)cc1 (stereo not drawn)	Sm TGR inh inconclusive
CC(=O)NCc1ccc2[nH]c(C)cc2c1	Sm TGR inh 40µM, Giardia FBPA inh inconclusive
Nc1cccc(-c2cn3ccsc3n2)c1	none (no result: Shiga toxin inh, CHX counter, LmPK inh, Giardia FBPA inh)
O=c1c2sc3ccccc3c2n(Cc2ccccc2)c(=O)n1CCc1ccccc1	none (no result: Shiga toxin inh, CHX counter, LmPK inh, Giardia FBPA inh)
COc1ccccc1CNc1nc(=S)[nH]c2cc(OC)c(OC)cc12	Shiga toxin inh 48, CHX counter 23
CCC(=O)N(CC)C1=C(O)c2ccccc2C(=O)C1=O	Sm TGR inh 0.28µM, LmPK inh 25µM, Giardia FBPA inh 7.9µM, Tb PYK inh inconclusive
COc1ccccc1OCc1cc(C(=O)N(C)CCC2CCCCO2)no1 (stereo not drawn)	Shiga toxin inh 126, CHX counter 59 (no result: Giardia FBPA inh)
Cn1c(O)c(/C=N/NC(=O)c2ccncc2)c(=O)n(C)c1=S	Sm TGR inh 20µM
Cc1ccccc1-c1noc(-c2ccc(N3CCC(C)CC3)c([N+](=O)[O-])c2)n1	none (no result: Shiga toxin inh, CHX counter, LmPK inh, Giardia FBPA inh)
CSCCC(C(=O)Nc1c(C)cccc1C)N1CCN(c2ccc(C(F)(F)F)cn2)CC1 (stereo not drawn)	none (no result: Shiga toxin inh, Sm TGR inh, CHX counter, LmPK inh, Giardia FBPA inh)
CC(C)NCCCCOc1ccc(Br)cc1Cl	none
CCOc1ccc(NC(=O)CC2C(=O)N(c3ccccc3)C(=O)N2C2CCCCC2)cc1 (stereo not drawn)	none (no result: Shiga toxin inh, CHX counter, LmPK inh, Giardia FBPA inh)
O=[N+]([O-])c1ccc2oc(-c3ccccc3)nc2c1	Shiga toxin inh 69, CHX counter 35
O=C(COC(=O)c1ccc(Cl)c(S(=O)(=O)N2CCCCCC2)c1)Nc1ccccc1	Shiga toxin inh 56, CHX counter 35
COCCN(C(=O)CSc1nnc(-c2ccccc2F)o1)c1c(N)n(Cc2ccccc2)c(=O)[nH]c1=O	none (no result: Shiga toxin inh, Sm TGR inh, CHX counter, LmPK inh, Giardia FBPA inh)
O=C(NNC(=O)c1ccccc1OCc1ccc(F)cc1)c1ccccc1O	CHX counter 15 (no result: Giardia FBPA inh)
CC(=O)Nc1ccc(N=Cc2nc(-c3ccc(C)cc3)oc2O)cc1	none
C[C@@H](NC(=O)c1[nH]cnc1C(=O)Nc1cccc(Cl)c1)c1ccccc1	none (no result: Shiga toxin inh, CHX counter, LmPK inh, Giardia FBPA inh)
CN(CCc1cnn(C)c1)C(=O)CCc1nnc(CCCc2ccccc2)o1	Shiga toxin inh 35.6, CHX counter 17.2
Cc1noc(C(=O)Nc2ccc(F)c(Cl)c2)c1Cl	Shiga toxin inh 30, CHX counter 29
N#CCC(=O)c1ccccc1Oc1ccc(Cl)cc1	none
Cc1ccccc1Nc1c(-c2cccc(N(C)C)c2)nc2ccc(Br)cn12	none (no result: Shiga toxin inh, CHX counter, LmPK inh, Giardia FBPA inh)
Cc1nc2cncnc2n(-c2ccccc2)c1=O	none (no result: Shiga toxin inh, Sm TGR inh, CHX counter, LmPK inh)
O=C(Nc1nc(-c2cccs2)cs1)c1cccc(S(=O)(=O)N2CCCCCC2)c1	Shiga toxin inh 99, CHX counter 21
Cc1cc(C)cc(-n2ccnc2SCC(=O)Nc2ccc(C)cc2C)c1	none (no result: Shiga toxin inh, CHX counter, LmPK inh, Giardia FBPA inh)
CC(NC(=O)CN1C(=O)NC2(CCCCC2)C1=O)c1ccc(S(N)(=O)=O)cc1 (stereo not drawn)	none (no result: Shiga toxin inh, Sm TGR inh, CHX counter, LmPK inh, Giardia FBPA inh)
Cc1onc(NC(=O)NC(=O)c2ccccc2F)c1Br	CHX counter 21 (no result: Giardia FBPA inh)
CCC(C(=O)Nc1ccc2c(c1)OCCO2)n1c(=O)[nH]c2ccccc2c1=O (stereo not drawn)	Shiga toxin inh 88.3, CHX counter 73.4
Cc1cccc(NC(=O)CSc2nccn2Cc2ccc(F)cc2)c1C	none (no result: Shiga toxin inh, CHX counter, LmPK inh, Giardia FBPA inh)
CCCCCc1nc2ccccc2c(=O)n1N	CHX counter 22
O=C(Nc1ccc2[nH]c3c(c2c1)CCCC3)c1ccco1	Shiga toxin inh 42.0, Sm TGR inh 44.7µM, CHX counter 13.7, Giardia FBPA inh inconclusive
CC1(C)Cc2c(C#N)c(NCC3CCCO3)nc(-c3ccco3)c2CO1 (stereo not drawn)	Sm TGR inh 4.5µM, Tb PYK inh inconclusive
Oc1ccc(-c2nnc(SCC3CCCCC3)o2)cc1	Shiga toxin inh 82, CHX counter 22
C=CCn1c(=NC(=O)c2cccs2)sc2cccc(OC)c21	Shiga toxin inh 52.8, CHX counter 28.2
Cc1ccc(CSc2ncnc3c2cnn3-c2ccccc2)cc1	none
CN1C(=O)NC(=O)/C(=C\C=C\c2ccccc2[N+](=O)[O-])C1=O	Sm TGR inh inconclusive, CHX counter 24.0, Giardia FBPA inh inconclusive, Tb PYK inh inconclusive
Cn1c(-c2ccccc2)c(/C=N/NC(=O)c2cccnc2)c2ccccc21	Shiga toxin inh 68.5, Sm TGR inh inconclusive, CHX counter 20.7
CC1(C)Cc2c(C#N)c(NC3CCCCC3)nc(-c3ccco3)c2CO1	Sm TGR inh 1.8µM, Giardia FBPA inh inconclusive (no result: Tb PYK inh)
CCc1nnc(NC(=O)Nc2ccccc2OC)s1	Shiga toxin inh 91, CHX counter 35
COc1cccc(CCc2nc3ccccc3c(=O)n2N)c1	none (no result: Shiga toxin inh, Sm TGR inh, CHX counter, LmPK inh, Giardia FBPA inh)
O=C(c1ccc2c(c1)OCO2)C1CCCN(C(=O)Nc2ccc(F)cc2F)C1 (stereo not drawn)	CHX counter 18
O=C(Cc1nc2ccccc2[nH]1)c1ccc(Br)cc1	Shiga toxin inh 76, CHX counter 28
O=C(Nc1cccc(Br)c1)c1cc(-c2ccc3c(c2)OCCO3)on1	none (no result: Shiga toxin inh, CHX counter, LmPK inh, Giardia FBPA inh)
Cc1ccc(NC(=O)c2oc3ccc(S(=O)(=O)N4CCCCCC4)cc3c2C)c(C)c1	none (no result: Shiga toxin inh, CHX counter, LmPK inh, Giardia FBPA inh)
CC(=O)c1ccc(OCCCC(=O)NCc2nnc3ccccn23)cc1	none (no result: Shiga toxin inh, CHX counter, LmPK inh, Giardia FBPA inh)
COC(=O)C1=C(C)N(c2ccc(C)c(C)c2)/C(=C/c2ccco2)C1=O	Sm TGR inh 35µM
O=C(COC(=O)c1cccs1)c1ccccc1	Shiga toxin inh 78, CHX counter 42, LmPK inh 14µM
CCCCOc1ccc(C(=O)Nc2ccc(CN3CCOCC3)cc2)cc1	none
COc1ccc2c(c1)nc(SCC(O)c1ccccc1)n2C (stereo not drawn)	none (no result: Sm TGR inh)
Cc1cc2nc(SCCN3CCCC3)[nH]c2cc1C	CHX counter 12.5
O=C(CSc1nc2ccccc2nc1N1CCCC1)Nc1ccc(Cl)cc1	none
CCn1ncc(C2=NOC(C(=O)Nc3cccnc3)C2)c1C (stereo not drawn)	CHX counter 19.2
O=C(CSCc1ccccc1)Nc1ccc(Cl)cn1	none
CSc1ccccc1N=Cc1nc(-c2ccccc2)oc1O	Shiga toxin inh 94, CHX counter 37
NC(=O)C1CCN(C(=O)CSc2nc3ccccc3o2)CC1	none
CS(=O)(=O)N1CCC2(CC1)CN(Cc1nccs1)C2	none (no result: Shiga toxin inh, Sm TGR inh, CHX counter, LmPK inh)
CC(=O)Nc1ccc(C(=O)OCCC(C)C)cc1	Shiga toxin inh 84, CHX counter 24
O=C(NCCCN1CCOCC1)c1sc2cc(Cl)ccc2c1Cl	none
COc1ccc2nc(-c3ccco3)c(-c3ccco3)nc2c1	Sm TGR inh 3.5µM, CHX counter 54, Giardia FBPA inh inconclusive, Tb PYK inh inconclusive

Screening data (PubChem)
